According to PubChem BioAssay AID1159580 (chemical genetic matrix, 2015):
Out of some 5,500 compounds screened, about 2,000 (36%) were called active. Roughly 18% stayed inconclusive and do not appear here. Cut-off read from the data, not from the text of the source: active = normalized growth mostly below about 0.91 (no sharp cut-off); inconclusive = no clear call, values can overlap the other calls; inactive = mostly above about 0.92. Some of the results follow.

Test: chemical genetic growth profiling, strain panel (AID 1159580);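 note: tested at 20 µM; growth read once vehicle control cultures reached saturation at 30 °C; 1 = growth at the plate median or of vehicle wells; lower values mean less growth of the strain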
Conditions: growth OD

Measured: normalized growth

CCCN(CCC)c1c([N+](=O)[O-])cc(C(F)(F)F)cc1[N+](=O)[O-]
inactive: S. cerevisiae deletion strains, locus YJR075W, strain HOC1, hits give low values 0.994 | S. cerevisiae deletion strains, locus YKL009W, strain mrt4, hits give low values 1.03 | S. cerevisiae deletion strains, locus YKL068W, hits give low values 1.01 | S. cerevisiae deletion strains, locus YKL085W, strain MDH1 (second series), hits give low values 1 | S. cerevisiae deletion strains, locus YKL085W, strain MDH1, hits give low values 1 | S. cerevisiae deletion strains, locus YKL160W, strain elf1, hits give low values 1 | S. cerevisiae deletion strains, locus YKL190W, strain CNB1, hits give low values 1.01 | S. cerevisiae deletion strains, locus YKR001C, strain vps1, hits give low values 1.03 | S. cerevisiae deletion strains, locus YKR026C, strain gcn3, hits give low values 0.97 | S. cerevisiae deletion strains, locus YKR091W, strain srl3, hits give low values 0.999 | S. cerevisiae deletion strains, locus YLL001W, strain dnm1, hits give low values 0.999 | S. cerevisiae deletion strains, locus YLL026W, hits give low values 0.999 | S. cerevisiae deletion strains, locus YLL041C, strain sdh2, hits give low values 1 | S. cerevisiae deletion strains, locus YLR027C, strain aat2, hits give low values 1.01 | S. cerevisiae deletion strains, locus YLR039C, strain RIC1, hits give low values 0.99 | S. cerevisiae deletion strains, locus YLR058C, strain SHM2, hits give low values 1 | S. cerevisiae deletion strains, locus YLR102C, strain apc9, hits give low values 1.01 | S. cerevisiae deletion strains, locus YLR113W, strain HOG1, hits give low values 1.02 | S. cerevisiae deletion strains, locus YLR221C, strain rsa3, hits give low values 1 | S. cerevisiae deletion strains, locus YLR258W, strain gsy2, hits give low values 0.984 | S. cerevisiae deletion strains, locus YLR262C, strain YPT6 (second series), hits give low values 0.989 | S. cerevisiae deletion strains, locus YLR262C, strain YPT6, hits give low values 1.04 | S. cerevisiae deletion strains, locus YLR268W, strain sec22, hits give low values 1.02 | S. cerevisiae deletion strains, locus YLR320W, strain mms22, hits give low values 1.01 | S. cerevisiae deletion strains, locus YLR330W, strain CHS5, hits give low values 1.02 | S. cerevisiae deletion strains, locus YLR342W, strain FKS1 (second series), hits give low values 1.04 | S. cerevisiae deletion strains, locus YLR342W, strain FKS1, hits give low values 1.04 | S. cerevisiae deletion strains, locus YLR357W, strain rsc2, hits give low values 1.13 | S. cerevisiae deletion strains, locus YLR370C, strain arc18, hits give low values 1 | S. cerevisiae deletion strains, locus YLR371W, strain rom2, hits give low values 1.02 | S. cerevisiae deletion strains, locus YLR384C, strain iki3, hits give low values 1.02 | S. cerevisiae deletion strains, locus YLR418C, strain cdc73, hits give low values 1 | S. cerevisiae deletion strains, locus YML016C, strain PPZ1, hits give low values 0.982 | S. cerevisiae deletion strains, locus YML032C, strain rad52, hits give low values 1.02 | S. cerevisiae deletion strains, locus YML120C, strain ndi1, hits give low values 0.985 | S. cerevisiae deletion strains, locus YML124C, strain tub3, hits give low values 1.02 | S. cerevisiae deletion strains, locus YMR058W, strain fet3, hits give low values 0.989 | S. cerevisiae deletion strains, locus YMR078C, strain ctf18, hits give low values 1.02 | S. cerevisiae deletion strains, locus YMR125W, strain sto1, hits give low values 1.01 | S. cerevisiae deletion strains, locus YMR129W, hits give low values 1.01 | S. cerevisiae deletion strains, locus YMR205C, strain PFK2, hits give low values 0.977 | S. cerevisiae deletion strains, locus YMR223W, strain ubp8, hits give low values 1.01 | S. cerevisiae deletion strains, locus YMR231W, strain pep5, hits give low values 1.01 | S. cerevisiae deletion strains, locus YMR263W, strain SAP30, hits give low values 0.984 | S. cerevisiae deletion strains, locus YMR307W, strain GAS1, hits give low values 0.973 | S. cerevisiae deletion strains, locus YNL067W, strain RPL9B, hits give low values 1.01 | S. cerevisiae deletion strains, locus YNL071W, strain lat1, hits give low values 1 | S. cerevisiae deletion strains, locus YNL128W, strain TEP1, hits give low values 1 | S. cerevisiae deletion strains, locus YNL153C, strain GIM3, hits give low values 0.995 | S. cerevisiae deletion strains, locus YNL183C, strain NPR1, hits give low values 0.915 | S. cerevisiae deletion strains, locus YNL209W, strain ssb2, hits give low values 1.02 | S. cerevisiae deletion strains, locus YNL233W, strain BNI4, hits give low values 0.981 | S. cerevisiae deletion strains, locus YNL248C, strain rpa49, hits give low values 1.04 | S. cerevisiae deletion strains, locus YNL250W, strain rad50, hits give low values 1.01 | S. cerevisiae deletion strains, locus YNL271C, strain bni1, hits give low values 1.01 | S. cerevisiae deletion strains, locus YNL298W, strain CLA4, hits give low values 1.02 | S. cerevisiae deletion strains, locus YNL307C, strain MCK1, hits give low values 1.01 | S. cerevisiae deletion strains, locus YNL322C, strain KRE1 (second series), hits give low values 1 | S. cerevisiae deletion strains, locus YNL322C, strain KRE1, hits give low values 1 | S. cerevisiae deletion strains, locus YNR049C, strain mso1, hits give low values 1.02 | S. cerevisiae deletion strains, locus YNR052C, strain pop2, hits give low values 1.02 | S. cerevisiae deletion strains, locus YOL006C, strain TOP1, hits give low values 1.01 | S. cerevisiae deletion strains, locus YOL012C, strain htz1 0.879 | S. cerevisiae deletion strains, locus YOL147C, strain pex11, hits give low values 1.01 | S. cerevisiae deletion strains, locus YOR001W, strain rrp6, hits give low values 1.01 | S. cerevisiae deletion strains, locus YOR061W, strain CKA2, hits give low values 1 | S. cerevisiae deletion strains, locus YOR069W, strain VPS5, hits give low values 0.998 | S. cerevisiae deletion strains, locus YOR070C, strain gyp1, hits give low values 0.993 | S. cerevisiae deletion strains, locus YOR080W, strain dia2, hits give low values 1.01 | S. cerevisiae deletion strains, locus YOR083W, strain WHI5, hits give low values 1.01 | S. cerevisiae deletion strains, locus YOR106W, strain vam3, hits give low values 1.02 | S. cerevisiae deletion strains, locus YOR136W, strain idh2, hits give low values 1.02 | S. cerevisiae deletion strains, locus YOR144C, strain elg1, hits give low values 1.02 | S. cerevisiae deletion strains, locus YOR184W, strain ser1, hits give low values 1.02 | S. cerevisiae deletion strains, locus YOR231W, strain MKK1, hits give low values 0.986 | S. cerevisiae deletion strains, locus YOR265W, strain rbl2, hits give low values 1.01 | S. cerevisiae deletion strains, locus YOR270C, strain vph1, hits give low values 0.993 | S. cerevisiae deletion strains, locus YOR290C, strain snf2, hits give low values 0.987 | S. cerevisiae deletion strains, locus YOR316C, strain cot1, hits give low values 1.01 | S. cerevisiae deletion strains, locus YPL051W, strain arl3, hits give low values 1.01 | S. cerevisiae deletion strains, locus YPL055C, strain LGE1, hits give low values 1.06 | S. cerevisiae deletion strains, locus YPL078C, strain atp4, hits give low values 0.968 | S. cerevisiae deletion strains, locus YPL106C, strain sse1, hits give low values 1.05 | S. cerevisiae deletion strains, locus YPL240C, strain hsp82, hits give low values 0.988 | S. cerevisiae deletion strains, locus YPL241C, strain CIN2, hits give low values 1.01 | S. cerevisiae deletion strains, locus YPL256C, strain CLN2, hits give low values 0.961 | S. cerevisiae deletion strains, locus YPR119W, strain clb2, hits give low values 1.01 | S. cerevisiae deletion strains, locus YPR141C, strain kar3, hits give low values 1 | S. cerevisiae deletion strains, locus YPR163C, strain tif3, hits give low values 1.02 | S. cerevisiae deletion strains, locus YPR167C, strain met16, hits give low values 1.01 | S. cerevisiae deletion strains, strain wtn01, hits give low values 1.02 | S. cerevisiae strains, strain wild type, hits give low values 1.01
